In PubChem BioAssay AID589 (National Center for Advancing Translational Sciences (NCATS), 2007):
The campaign covered roughly 59,000 compounds. About 6,200 (11%) were called active. Not shown: some 9% with an inconclusive outcome. This is one part of a sample in which actives are shown more often than they occur. No stated cut-off is given here; in the data, active means max dye-equivalent concentration above about 10 nM; inconclusive means mostly about 1.1 nM to 9.6 nM; inactive means weaker than that. More than one record can exist for a structure, and the calls need not agree.

Experiment: qHTS Assay for Spectroscopic Profiling in 4-MU Spectral Region
Conditions: compound autofluorescence, 340/450 nm, 4-MU equivalents; active compounds read high
Method in brief: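 Compounds in 100 mM Tris, pH 8.0, incubated 15 min at room temperature, then fluorescence read at 340 nm excitation/450 nm emission. Signal converted to 4-MU dye-equivalent concentration using an on-plate six-point 4-MU standard curve.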

Compound | max dye-equivalent concentration | outcome
CCOC(=O)c1ccc(COC(=O)c2cc(=O)[nH]c3ccccc23)o1 | 33 nM (active) | –
COC(=O)c1cccc(NC(=O)CSc2nc(C)cc(=O)[nH]2)c1 | inactive | –
CCCCNC(=O)c1ccccc1NC(=O)c1ccccc1N(C)S(C)(=O)=O | inactive | –
CCOc1cc(N2CCOCC2)c(OCC)cc1NC(=O)COc1cccc2cccnc12 | 16 nM (active) | –
COc1cc(C(=O)Nc2oc(-c3ccccc3)c(-c3ccccc3)c2C#N)cc(OC)c1OC | 11 nM (active) | –
O=C(CNS(=O)(=O)c1ccc(Br)s1)NCc1ccc2c(c1)OCO2 | inactive | –
CC(C)CNS(=O)(=O)c1ccc(OCC(=O)Nc2ccc3c(c2)OCO3)c(Cl)c1 | inactive | –
CN1CCN(CC(=O)C23CC4CC(CC(C4)C2)C3)CC1 | inactive | –
COCCn1c(-c2ccc(OC)c(OC)c2)nc2ccccc21 | inactive | –
Cn1nnc2cc(C(=O)NCCC3=CCCCC3)ccc21 | inactive | –
N#C/C=C1\Sc2ccccc2C(=O)N1CC(=O)N1CCN(S(=O)(=O)c2ccccc2)CC1 | 18 nM (active) | –
CC(C)(C)n1nnc(CCc2nnn(C(C)(C)C)n2)n1 | inactive | –
CN(Cc1ccccc1)c1nc2c(c(=O)[nH]c(=O)n2C)n1CCSc1nc2ccccc2[nH]1 | inactive | –
CCOc1cccc(-c2nn3c(-c4ccccn4)nnc3s2)c1 | inactive | –
CCN(C(=O)CSc1ncn[nH]1)c1cccc2ccccc12 | inactive | –
Cc1ccc(NC(=O)CS(=O)CC(=O)N(c2ccccc2)C(C)C(=O)NC2CCCC2)cc1 (stereo not given) | inactive | –
COc1cccc(-c2cc3nc4c(c(N5CCC6(CC5)OCCO6)n3n2)CCCC4)c1 | 100 nM (active) | –
O=C(OCCN1CCOCC1)C1(c2ccccc2)CCCCC1 | inactive | –
CC1(N2CCOCC2)CC2(O)C(=[N+]1[O-])CCc1nonc12 (stereo not given) | inactive | –
O=C(CSc1nc(-c2ccco2)cc(C(F)(F)F)n1)NCc1cccs1 | inactive | –
O=C(Nc1c(Cl)cccc1Cl)C1CCC1 | inactive | –
Cc1cccc(N)c1SC1CCCCC1O (stereo not given) | inactive | –
CCC(C)Sc1nc2c(c(=O)[nH]c(=O)n2C)n1CC(O)COc1cccc2ccccc12 (stereo not given) | inactive | –

Compound | max dye-equivalent concentration | outcome
O=C(Nc1ccccc1)Nc1ccccc1C(=O)NCc1ccco1 | inactive | –
CCOC(=O)Cn1c(SC)nc2sc3c(c2c1=O)CC(C)(C)OC3 | inactive | –
O=C(CSc1nnnn1-c1ccc2c(c1)CCC2)Nc1ccc2c(c1)OCCO2 | inactive | –
CC12CCC(C(=O)N3CCN(c4ncccn4)CC3)(c3nc4ccccc4nc31)C2(C)C (stereo not given) | inactive | –
c1ccc2c(Nc3ccncc3)nc(-c3ccoc3)nc2c1 | inactive | –
O=C(c1ccc2c(c1)C(=O)N(c1ccc(Cl)cc1)C2=O)N1CCN(c2ccccn2)CC1 | inactive | –
OCCCNCc1ccccn1 | inactive | –
Clc1cccc(-c2nc3nc4ccccc4nc3n2Cc2ccco2)c1 | 110 nM (active) | –
CN(C)c1ccnc2sc3c(=O)n(Cc4ccccc4)cnc3c12 | 28 nM (active) | –
O=C(CSc1nnc(-c2ccco2)n1CC1CCCO1)c1ccccc1 (stereo not given) | inactive | –
CCCc1nc2c3cnn(-c4cccc(Cl)c4)c3ncn2n1 | inactive | –
Cn1cc(-c2nc3cnc(N4CCNCC4)nc3n(CCc3ccccc3)c2=O)c2ccccc21 | inactive | –
O=C(N1CCOCC1)N(Cc1ccccc1)c1ccccn1 | inactive | –
c1ccc2c(Nc3ccncc3)nc(-c3ccc4c(c3)OCO4)nc2c1 | 19 nM (active) | –
CCc1ccccc1NC1c2ccccc2C(=O)N1c1cccnc1 (stereo not given) | inactive | –
O=C(Nc1cc(N2CCOCC2)ncn1)NC1(C(F)(F)F)Oc2ccc(Cl)cc2O1 (stereo not given) | inactive | –
Clc1ccc(Cc2nn3c(-c4ccncc4)nnc3s2)cc1 | inactive | –
COc1ccc(CCNC(=O)C2CCN(c3nn4c(=O)cc(C)nc4s3)CC2)cc1OC | inactive | –
CNCC[C@H](Oc1ccc(C(F)(F)F)cc1)c1ccccc1 | 13 nM (active) | inactive
CCOC(=O)N1CCN(CC(=O)n2c(C)c(C)c3ccccc32)CC1 | inactive | –
Cc1nc2ccccc2c2oc(C(=O)NCC3CCCO3)cc12 (stereo not given) | 12 nM (active) | –
O=C(Nc1cccc2cccnc12)c1cccc(N2C(=O)CCC2=O)c1 | inactive | –
CCc1nnc(NC(=O)c2nc3nccc(C)n3n2)s1 | inactive | –

Compound | max dye-equivalent concentration | outcome
Cn1cc(-c2nc3cnc(N4CCNCC4)nc3n(CCC#N)c2=O)c2ccccc21 | inactive | –
C=CCSC1=C(C#N)C(c2cc(Br)c(O)c(OC)c2)CC(=O)N1 (stereo not given) | inactive | –
CCOC(=O)N1CCC(C(N)=O)CC1 | inactive | –
O=C(C1CCC(C(=O)N2CCCC2)CC1)N1CCCC1 (stereo not given) | inactive | –
COc1ccc(-n2ncc3c(N4CCCc5ccccc54)ncnc32)cc1 | 39 nM (active) | –
COc1ccc(OC)c2c(N)c(C#N)c(C(F)(F)C(F)(F)F)nc12 | 140 nM (active) | –
CCOc1ccc2[nH]c(=O)c(CN(Cc3nnnn3Cc3ccccc3)CC3CCCO3)cc2c1 (stereo not given) | 120 nM (active) | –
Cc1ccc(C(=O)NC2CCN(C(=O)N3CCOCC3)CC2)cc1 | inactive | –
COc1ccc(Br)c2c1C[C@H](C(=O)O)CC2 | inactive | –
Cc1nn2c3cc(N4CCOCC4)ccc3nc2c2ccccc12 | inactive | –
CN1CCc2[nH]nc(-c3n[nH]c4c3CN(C)CC4)c2C1 | inactive | –
Cc1ccccc1CSc1nnc(-c2cccnc2)n1N | inactive | –
COc1ccccc1NC(=O)C1=C(C)Nc2ncnn2C1c1ccc(C)o1 (stereo not given) | inactive | –
O=C(Cn1cc(C(=O)c2cccs2)c2ccccc21)NCc1cccs1 | 29 nM (active) | –
Cn1c(=O)c2c(nc(OCc3cccnc3)n2Cc2ccccc2)n(C)c1=O | inactive | –
O=C(c1cc(C(F)(F)F)cc(C(F)(F)F)c1)N1CCC[C@@]2(CCN(c3ccccn3)C2)C1 | inactive | –
O=C(/C=N/O)Nc1ccccc1 | inactive | –
CCc1ccc(NC(=O)CSc2nc3ccccc3c(=O)n2CCN2CCOCC2)cc1 | inactive | –
CCN(CC)CCCN1C(=O)C(=O)/C(=C(/O)c2c(C)nc3ccccn23)C1c1ccc(C)o1 (stereo not given) | inactive | –
Cc1cc(C)nc(-n2nc(C)cc2NC(=O)c2ccc(Br)o2)n1 | inactive | –
CC(C)(C)NC(=O)NC(=O)COC(=O)Cn1c(C(F)(F)F)nc2ccccc21 | inactive | –
COC(=O)[C@@H](NC(=O)NCc1cccc(OC)c1)C(C)C | inactive | –
CCCCN(C)Cc1c(C)[nH]c2ccc(Cl)cc2c1=O | inactive | –
